This note sets out measurements from PubChem BioAssay (NCATS).

SMILES strings stand for the structures. Results filed as inconclusive are left out. Activity calls are given as the source filed them. Unless noted, the call rests on the fitted dose curve; in most records, active means well fitted curve in the direction sought with a large enough effect; inconclusive means small, poorly fitted or top-dose-only effect, or another doubt; inactive means no such curve, though single readings can be large; an effect the other way counts as inactive or inconclusive.

The nature of experiment [1]: qHTS to identify inhibitors of the type 1 interferon - major histocompatibility complex class I in skeletal muscle: primary screen against the NCATS Mechanism Interrogation Plate v5.0 (MIPE) Libary (AID 1347411).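 Further: plate controls were vehicle for no effect and reference inhibitor for full effect; nearly all actives have a fitted effect of over 65% in size.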 The method, boiled down:
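Cells were genome-edited human myoblasts carrying a HiBit tag on endogenous HLA-B. They were treated with IFN-beta (4.0 ng/ml) and titrated compounds (top 46 uM) for 24 hrs before lytic HiBiT detection.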
In general terms: In qHTS, concentration-response curves come from the screen itself.

Experiment [2] can be described thus: Primary qHTS for inhibitors of nuclear receptor binding SET domain protein 2 (NSD2) in an isogenic RCH-ACV NSD2 p.E1099K mutant (9B) (AID 1645876). Further: nearly all actives have a fitted effect of over 70% in size. Further: potency means the concentration at half of the fitted maximal effect.
Experiment [3] is described as follows: Primary qHTS for inhibitors of nuclear receptor binding SET domain protein 2 (NSD2) in an RCH-ACV wild type WT cells (2C) (AID 1645877). Further: nearly all actives have a fitted effect of over 70% in size. Further: potency means the concentration at half of the fitted maximal effect.
The target of experiment [4] is Glutathione peroxidase 1 (Homo sapiens) (UniProt P07203). Briefly: Primary qHTS Assay for Inhibitors of Recombinant Selenoprotein Glutathione Peroxidase 1 (GPX1) (AID 1845191). Further: nearly all actives have a fitted effect of over 65% in size. The procedure, abridged:
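GR-coupled assay: compounds preincubated 30 min at room temperature with GPX1, then reaction started with CHP; final 10 nM GPX1, 1 mM GSH, 0.5 mM CHP, 0.5 mM NADPH, 100 nM GR, 0.01% BSA, pH 7.5 Tris buffer. NADPH fluorescence (340/450 nm) read at 0 and 15 min.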

The nature of experiment [5]: qHTS drug screen for cell cycle checkpoint inhibitors in PARPi-resistant BRCA-mutant ovarian cancer cell lines. (AID 1963452; calls by dose curve). The settings on record: PEO1/OlaR viability, CellTiter-Glo luminescence, 96 h, stronger effect = lower value. The method, boiled down:
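PEO1, PEO4 and PEO1/OlaR ovarian cancer cells, 600 per well, exposed 96 h at 37C to a dilution series. Viability read by CellTiter-Glo luminescence, normalized to DMSO and empty wells; activity summarized as Z-AUC.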

For experiment [6], the target named is Phospholipid hydroperoxide glutathione peroxidase GPX4 (Homo sapiens) (UniProt P36969). As to the kind of experiment: Primary qHTS Assay for Inhibitors of Recombinant Selenoprotein Glutathione Peroxidase 4 (GPX4) (AID 1845192). Further: series mostly up to about 50 µM; on the % scale 0 is the no-effect control and ±100 the full control effect; nearly all actives have a fitted effect of over 65% in size. Particulars: outcome: dose series up to 50 µM unless noted. The method, boiled down: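 GR-coupled assay: recombinant GPX4 preincubated 30 min with compound at room temperature; final 200 nM GPX4, 1 mM GSH, 0.5 mM cumene hydroperoxide, 0.5 mM NADPH, 100 nM GR, 0.01% BSA, pH 7.5 Tris. NADPH fluorescence (340/450 nm) read at 0 and 15 min.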
Sequence of Phospholipid hydroperoxide glutathione peroxidase GPX4 (Homo sapiens) (P36969 whole entry, looked up): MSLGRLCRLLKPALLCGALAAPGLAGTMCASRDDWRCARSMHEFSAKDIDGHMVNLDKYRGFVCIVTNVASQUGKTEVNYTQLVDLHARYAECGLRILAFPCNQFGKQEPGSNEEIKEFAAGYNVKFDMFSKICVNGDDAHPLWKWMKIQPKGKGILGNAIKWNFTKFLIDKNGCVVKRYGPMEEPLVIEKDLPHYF

Where [7] appears, read: measured here: PEO1 parental Z-AUC.

Sequence of Glutathione peroxidase 1 (Homo sapiens) (P07203 whole entry, looked up): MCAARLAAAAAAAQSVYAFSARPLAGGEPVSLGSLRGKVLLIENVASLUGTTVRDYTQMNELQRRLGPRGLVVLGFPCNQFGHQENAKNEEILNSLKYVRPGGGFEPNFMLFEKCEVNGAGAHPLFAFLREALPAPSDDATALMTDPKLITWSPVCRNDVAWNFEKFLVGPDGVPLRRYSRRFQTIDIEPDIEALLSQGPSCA

For the compound `C[C@@H]1CC(=O)Nc2cccc(-c3ccc4c(c3)c(-c3cnn(C)c3)nn4C)c2N1`, the Potency entry in experiment [1] and in experiment [4] was “inactive” each time. For the same compound, the Potency is 742 nM (active) in experiment [2] and 662 nM (active) in experiment [3]. The results for the Z-AUC in experiment [5], in experiment [5] (setting [7]) and in experiment [5] (measured here: PEO4 Z-AUC) were 1.34 (inactive), 1.02 and 1.12, respectively.
In the case of `O=C(O)CCNc1cc(N2CCc3ccccc3CC2)nc(-c2cccnc2)n1`, the Potency result in experiment [1], in experiment [2], in experiment [3] and in experiment [4] was “inactive” each time. For the same compound, the Z-AUC in experiment [5] is 1.21 (inactive); in experiment [5] (setting [7]), 0.839; in experiment [5] (measured here: PEO4 Z-AUC), 0.897.
Regarding `Cn1ncc(NC(=O)c2nc(-c3c(F)cccc3F)sc2N)c1N1CC[C@@H](N)[C@H](F)CC1`, the Potency entry in experiment [1], in experiment [2], in experiment [3] and in experiment [6] was “inactive” each time. Further, the figures for the Z-AUC in experiment [5], in experiment [5] (setting [7]) and in experiment [5] (measured here: PEO4 Z-AUC) were 0.883 (inactive), 0.956 and 0.537, respectively.
In the case of `CC(C)n1cc(-c2ccc3c(c2)N(C)CC3)c2c(NS(=O)(=O)c3ccn(C)n3)ccnc21`, the Potency result in experiment [1], in experiment [2], in experiment [3] and in experiment [4] was “inactive” each time. Further, the values for the Z-AUC in experiment [5], in experiment [5] (setting [7]) and in experiment [5] (measured here: PEO4 Z-AUC) were 1.52 (inactive), 0.948 and 0.671, respectively.
In the case of `CC(C)(NS(=O)(=O)c1ccc2c(Cl)cnc(N=C(N)N)c2c1)C(=O)O`, the Potency result in experiment [1], in experiment [2] and in experiment [3] was “inactive” throughout. Besides, the Z-AUC in experiment [5] is -0.917 (inactive); in experiment [5] (setting [7]), 0.762; in experiment [5] (measured here: PEO4 Z-AUC), 0.0928.
`CNC(=O)Cn1cc(-c2ccc3c(c2)C(F)CC32NC(=O)N(CC(=O)N(Cc3ccc(F)cc3)C(C)C(F)(F)F)C2=O)cn1` (configuration not stated): the Potency entry in experiment [1], in experiment [4] and in experiment [6] was “inactive” in each case. The Potency in experiment [2] is 83.3 nM (active); in experiment [3], 132 nM (active). The Z-AUC is 0.772 (inactive) in experiment [5], 0.67 in experiment [5] (setting [7]) and 0.562 in experiment [5] (measured here: PEO4 Z-AUC).
